Tb PFK inh = blocks T. brucei phosphofructokinase | O15648 | T. brucei PFK, ADP-Glo luminescence | Potency, µM (doses to about 57.5 µM), without a hit: at the highest dose activity, negative = inhibition, usual class: inhibitors | hit rate 0.17% among 330,000 | AID 485367;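 also: potency is read from the fitted curve at half-maximal effect; 0% = uninhibited 1x PFK enzyme wells and -100% = no-enzyme wells; nearly all actives have a fitted effect of over 60% in size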
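Compounds were pin-transferred as a titration series up to 57 uM into substrate buffer (0.5 mM F6P, 0.1 mM ATP, pH 8.0), then 1.25 nM PFK was added and reactions ran 45 min before ADP-Glo detection.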
Tb PGK inh = blocks T. brucei phosphoglycerate kinase; PGK/GAPDH coupled, Kinase-Glo luminescence, 60 min; hit rate 0.043% among 380,000; AID 602233; Potency, µM (series often up to 57.5 µM), without a hit: at the highest dose activity change, negative = inhibition, usual class: inhibitors; also: potency is read from the fitted curve at half-maximal effect; nearly all actives have a fitted effect of over 60% in size
Target sequence (P07378 whole entry, looked up): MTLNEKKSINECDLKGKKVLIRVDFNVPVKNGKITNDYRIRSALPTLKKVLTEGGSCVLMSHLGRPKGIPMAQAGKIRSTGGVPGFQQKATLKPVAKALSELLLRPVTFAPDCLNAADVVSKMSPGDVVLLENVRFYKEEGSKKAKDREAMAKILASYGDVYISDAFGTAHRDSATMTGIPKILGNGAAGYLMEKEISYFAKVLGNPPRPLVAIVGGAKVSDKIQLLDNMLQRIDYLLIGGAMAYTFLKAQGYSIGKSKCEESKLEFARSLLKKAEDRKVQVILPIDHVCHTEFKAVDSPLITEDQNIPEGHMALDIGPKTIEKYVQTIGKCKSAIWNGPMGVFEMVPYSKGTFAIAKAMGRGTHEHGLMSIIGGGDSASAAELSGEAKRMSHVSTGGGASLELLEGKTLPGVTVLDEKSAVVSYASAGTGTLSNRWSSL
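Recombinant glycosomal PGK reaction used 1,3-bisphosphoglycerate generated in-well by GAPDH (100nM final) in 100mM TEA pH 7.6, 5mM MgCl2, 0.01% Tween-20. After 60 minutes at room temperature, ATP was read by Kinase-Glo Plus luminescence end-point.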
PI5P4K alpha inh = PI5P4K alpha (human) kinase inhibition; hit rate 1.2% among 330,000; max response, %; AID 652105; PI5P4Kalpha enzyme, ADP-Glo luminescence, 60 min; stronger effect = lower value; active = max response of -50% or lower; inconclusive = between -30% and -50%; inactive = -30% or higher; also: value at the top dose of about 77 µM
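Single end-point luminescence (ADP-Glo) quantified ADP from PI5P4Kalpha turnover; ATP 5 microM final, 1 h at RT, 0.1% CHAPS and 0.28 mM EGTA in HEPES pH 7.4.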
Pin1 inh = blocks the human prolyl isomerase Pin1 | Pin1 FP peptide displacement, HiFluor488, 10 min | Potency, µM (top dose mostly 115 µM), for inactives: top-dose activity, negative = inhibition, hits mostly inhibitors | hit rate 0.009% among 390,000 | AID 504891; active = well fitted inhibition curve with a large enough effect in the polarisation, with a control signal flat, not every such curve was filed as active; inconclusive = small, poorly fitted or top-dose-only effect, or effect the other way, or a change in a side signal; inactive = no such curve, though single readings can be large or run the other way; the % refers to the polarisation; also: potency is read from the fitted curve at half-maximal effect
Target sequence (Q13526 whole entry, looked up): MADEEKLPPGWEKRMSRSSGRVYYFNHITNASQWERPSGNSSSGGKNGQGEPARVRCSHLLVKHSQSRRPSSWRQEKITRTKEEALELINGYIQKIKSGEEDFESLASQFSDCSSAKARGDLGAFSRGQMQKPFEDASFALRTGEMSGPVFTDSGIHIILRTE
PI4K2A block = PI4K2A (human) kinase inhibition; Q9BTU6; purified PI4K2A, ADP-Glo luminescence, 1 h; stronger effect = lower value; activity change, negative = inhibition, % at 76.9 µM; hit rate 0.13% among 420,000; in the data active = activity change below about -50%; inconclusive = mostly about -30% to -49%;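 also: -100% = wells without enzyme as full effect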
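ADP-Glo luminescence measured ADP generated by PI4K2A enzyme (4 ug/mL before mixing) with 1.2 mM PI substrate (pre-mix) and 300 microM ATP (pre-mix). Tris pH7.5 buffer with MgCl2, Triton X-100; 1 h reaction at ambient temperature.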
ADP-Glo counter = ADP-Glo luciferase interference, PI5P4K counter-screen; shares compounds with PI5P4K alpha inh; 1,100 tested, under 10 active; AID 743285; ADP-Glo detection counter-screen, luciferase luminescence, no enzyme; Potency, µM (doses to about 76.9 µM), for the others: top-dose activity change, negative = inhibition, hits mostly inhibitors
Starred values were filed as active, the others as inactive; i = inactive; ? = inconclusive; nt = no result given. Only a selection was taken, and hits are over-represented in it overall. Unless noted, calls follow the shape of the dose curve; as a rule, active = well fitted curve in the direction sought with a large enough effect; inconclusive = small, poorly fitted or top-dose-only effect, or another doubt; inactive = no such curve, though single readings can be large; an effect the other way counts as inactive or inconclusive. Unless noted, % is scaled to controls: 0 for no effect and ±100 for the full control effect.

SMILES	Tb PFK inh	Tb PGK inh	PI5P4K alpha inh	Pin1 inh	PI4K2A block	ADP-Glo counter
COc1ccc2c(c1O)C(=O)c1ccccc1C2=O	-0.9%	nt	nt	nt	nt	nt
COCCNC(=O)c1cc(-c2ccccc2)sc1N	nt	nt	-63.0*	nt	-3.3	-5.1%
Cc1cc(C)cc(N(CC(=O)NC2CCC(C)CC2)S(=O)(=O)c2ccc(C(C)(C)C)cc2)c1 (stereo not given)	nt	nt	nt	nt	-1.1	nt
CN(c1ccccc1)c1ccc(CNc2nn3c(=O)c4ccccc4nc3s2)cc1	nt	nt	nt	-1.1%	nt	nt
Cc1ccc(C(=O)NC2CCCCN(Cc3cccc(F)c3)C2=O)cc1 (stereo not given)	nt	nt	nt	nt	2.9	nt
NC(=O)N1CCN(c2nc(-c3ccc(Br)cc3)cs2)CC1	nt	nt	nt	-3.1%	nt	nt
Cc1nn(-c2ccccc2)c2nc(=O)n(-c3ccccc3)cc12	-4.6%	3.5%	nt	-0.2%	-6.4	-0.3%
COc1cccc(C(=O)OCC(=O)Nc2sc3c(c2C(N)=O)CCC3)c1O	?	-16.4%	-51.5*	?	-16.9	3.5%
COC(=O)[C@]12C[C@H](CC(=O)NCC3CCCCC3)C(=O)N(Cc3ccccc3)C1=C[C@H](COCc1ccccc1)O[C@@H]2C	nt	nt	nt	nt	-2.8	nt
NC(=O)c1ccc(N=Nc2c(O)c3ccccc3[nH]c2=O)cc1	2.1%	nt	nt	nt	nt	nt
Cc1cc2[nH]c3c(=O)n(Cc4ccccc4F)ncc3c2s1	nt	nt	nt	-2.7%	nt	nt
O=C(CSc1ccccc1)Nc1nnc(COc2ccc(Cl)cc2)s1	-20.1%	i	-53.5*	9.9%	-4.5	-7.4%
O=C(O)c1cccc(S(=O)(=O)Nc2ccc3[nH]c(=O)[nH]c3c2)c1	-5.9%	-14.8%	?	-10.1%	-0.2	nt
N#CC1=C(N)Oc2n[nH]c(-c3ccncc3)c2C1c1ccsc1 (stereo not given)	-2.4%	-1.9%	nt	-7.6%	-8.3	nt
COC(=O)c1cccc(N2C(=O)C[C@](Sc3ccc(OC)cc3)(C(=O)N3CCOCC3)[C@H]2c2ccc(OC)cc2)c1	nt	nt	nt	nt	-2.9	nt
O=C(Nc1ccc(O)cc1)/C(=C\C=C\c1ccccc1)NC(=O)c1ccccc1	0.5%	-6.4%	2.9	-5.3%	2.3	nt
CCc1ccc(C2CC(=O)N3CN(c4ccccc4)CSC3=C2C#N)cc1 (stereo not given)	-14.5%	i	-95.4*	-4.0%	-8.7	2.4%
CC(C)CNc1nc(C#N)nc(Nc2ccccc2)n1	nt	nt	nt	-4.4%	nt	nt
CN(C)S(=O)(=O)c1ccc(C(=O)Nc2cc3c(cc2C(=O)O)OCCCO3)cc1	-2.6%	-8.1%	-50.3*	0.3%	-3.3	-0.2%
O=C(NCc1ccco1)c1cc2ccc(O)cc2oc1=O	?	?	-80.7*	-6.9%	-76.4*	?
COc1cc(NC(=O)C(OC(=O)CNC(=O)c2ccccc2)c2ccccc2)c(OC)cc1Cl (stereo not given)	nt	nt	nt	-0.5%	nt	nt
Nc1nc(N2CCN(C(=O)c3ccco3)CC2)nc2ccccc12	0.0%	-9.2%	0.2	-4.9%	5.5	nt
O=S(=O)(O)c1ccc(N=Nc2ccccc2)cc1	-3.8%	i	-15.4	1.0%	?	nt
COc1ccc(C2=Nn3c(nnc3-c3ccccc3OC)SC2)cc1	nt	nt	nt	5.4%	nt	nt
O=C(NCc1ccccc1)C(c1ccc(-c2ccccc2)cc1)n1c(=O)c(-c2ccco2)nc2ccccc21 (stereo not given)	nt	nt	-73.0*	nt	-20.8	-6.8%
SMILES	Tb PFK inh	Tb PGK inh	PI5P4K alpha inh	Pin1 inh	PI4K2A block	ADP-Glo counter
O=C(c1ccc(Br)cc1)c1cc2ccc(O)cc2oc1=O	-3.7%	-11.1%	-62.7*	-5.9%	0.2	-5.1%
c1coc(-c2ccc3nncn3c2)c1	nt	nt	-73.4*	nt	?	-12.5%
O=C(Nc1cccc2cccnc12)c1csc(COCCO)n1	nt	nt	-27.7	nt	1.9	-6.6%
COc1cc(OC)cc(C(=O)Nc2nc3ccc(S(C)(=O)=O)cc3s2)c1	2.2%	-7.3%	-74.0*	51.6%	-5.3	-16.5%
COc1ccc(CNC(=O)Cc2ccc(NC(=O)C3=C(C)OCCS3)cc2)cc1	-26.4%	-6.4%	-51.4*	0.5%	-13.5	-2.0%
Cc1cc(C)c(NC(=O)OCCN2CCOCC2)c(C)c1	-0.6%	-4.1%	-63.2*	-4.2%	-9.9	-0.1%
Cc1nc(N2CCC(C)CC2)c2c(C)c(C(=O)O)sc2n1	14.1%	-2.1%	nt	?	5.7	-3.5%
CC1OC(Oc2c(-c3cc(O)c(O)c(O)c3)oc3cc(O)cc(O)c3c2=O)C(O)C(O)C1O (stereo not given)	-13.4%	?	?	?	-5.5	nt
COc1cc(N)c(C(=O)c2nccc3cc(OC)c(OC)cc23)cc1OC	-2.3%	9.2%	2.6	0.2%	0.1	nt
CCOC(=O)C1=C(COC(=O)/C=C/c2ccc(OC)cc2)NC(=O)NC1C (stereo not given)	0.0%	-6.4%	2.3	3.8%	0.2	nt
Cc1ccc(-c2csc3nc4cc(C(N)=O)ccc4c(=O)n23)cc1	-3.6%	-7.2%	-51.2*	?	-21.1	-5.2%
CC(C)(C)NC(=O)C(c1cccc2ccccc12)n1c(=O)c(-c2ccccc2)nc2ccccc21 (stereo not given)	nt	nt	3.0	nt	-0.3	nt
COC(=O)c1c(NC(=O)CN2CCC3(O)CCCCC3C2c2ccc(OC)cc2OC)sc(C)c1C (stereo not given)	-0.4%	-11.5%	-51.0*	21.6%	-3.3	6.7%
COc1ccc(Cl)cc1S(=O)(=O)N1CCN(S(=O)(=O)c2ccc3c(c2)OCCO3)CC1	nt	nt	nt	9.8%	nt	nt
Cc1c(P(=S)(c2ccccc2)c2ccccc2)c2ccccc2n1C(=O)NCc1ccc(F)cc1	nt	nt	nt	-2.4%	nt	nt
COc1ccc(OCC(=O)NCc2nc(-c3ccccc3)no2)cc1	nt	-8.5%	-57.6*	26.0%	2.1	3.3%
O=C(Nc1cccc(Cl)c1)N1CCCC1	-1.1%	-10.3%	-53.4*	-1.7%	-6.0	-2.3%
CCOc1ccc(S(=O)(=O)NCc2cccnc2)cc1NC(=O)c1ccccc1	nt	-8.1%	3.6	-1.7%	2.9	nt
COc1ccc(NC(=O)CSc2nc3nc(-c4cccs4)cc(C(F)(F)F)c3c(=O)[nH]2)c(OC)c1	-0.9%	-2.0%	-53.0*	0.2%	2.5	-1.3%
O=S(=O)(c1ccccc1)N1CCN(c2nccc(-c3cccs3)n2)CC1	nt	nt	nt	38.3%	nt	nt
COc1cc(/C=C2/C(=O)N(c3ccc(Br)cc3)N=C2C)cc([N+](=O)[O-])c1O	2.3%	nt	nt	nt	nt	nt
COC(=O)Cc1c(C)nc2nc(-c3ccc(C)cc3)[nH]n2c1=O	0.6%	-6.1%	-72.4*	2.7%	-4.3	-2.6%
CN1CCN(S(=O)(=O)c2ccc(N3CCc4ccccc4C3)nc2)CC1	1.7%	-0.8%	-69.5*	-10.4%	-5.9	-5.8%
